# Measurements reported in PubChem BioAssay (Tox21).
# Results filed as inconclusive are left out. Activity calls are given as the source filed them. Calls follow the shape of the dose curve; as a rule, active = well fitted curve in the direction sought with a large enough effect in the repeat runs; inconclusive = weak or mixed curves; inactive = no such curve, though single readings can be large; an effect the other way counts as inactive or inconclusive.
# Experiment: Caspase-3/7 induction in CHO-K1 cells by small molecules, qHTS cell viability counter screen (AID 1346979); also: nearly all actives have a fitted effect of over 35% in size; also: potency is read from the fitted curve at half-maximal effect
# Conditions: CellTiter-Fluor fluorescence, 17 h; series mostly up to 92.4 µM; activity change, negative = cytotoxicity: at the top concentration
# Method in brief: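 Multiplexed with Caspase-Glo 3/7 in CHO-K1 cells, this counter screen added CellTiter-Fluor after 16hr of compound exposure and recorded fluorescence 1hr later.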
# % is scaled to controls: 0 for no effect and ±100 for the full control effect.
Structure (SMILES),"activity change, negative = cytotoxicity",Potency
COc1cc(CNC(=O)CCCC/C=C/C(C)C)ccc1O,-9.94% (inactive),–
O=C(O)c1ccccc1-n1cc(C(=O)O)c(=O)c2cc(Nc3c(F)cc(F)cc3Cl)c(Cl)cc21,1.3% (inactive),–
CC(C)CCCCCOC(=O)CS,0.4% (inactive),–
O=c1[nH][nH]c2ccccc12,6.55% (inactive),–
C=C(C)C(=O)OCCCCCCCCCCOC(=O)C(=C)C,-0.629% (inactive),–
Cc1ccc(S(=O)(=O)NC(=O)NC2CCCC2)cc1,11.3% [at 42.5 µM] (inactive),–
O=C(N[C@@H](Cc1ccccc1)[C@@H](O)C(=O)N1C[C@@H](O)[C@@H](O)C1)c1cc2cc(Cl)ccc2[nH]1,-8.14% (inactive),–
CCCCCCCCOCCCN,-1.96% (inactive),–
CC(C)Oc1ccccc1O,9.2% (inactive),–
CCCN(C1CCN(C(=O)C2CCNCC2)CC1)[C@@H]1CCc2ccc(OC)cc2C1,5.13% (inactive),–
CCCc1ccc(OC)cc1,7.6% (inactive),–
CCOc1cc(OCC)c(C(C)=O)cc1OCC,–,26.8 µM (active)
O=C(O)c1cc(C(=O)O)c(C(=O)O)cc1C(=O)O,0.0517% (inactive),–
Cc1cc(C)c(C)c(O)c1,9.34% (inactive),–
FC(F)(Cl)C(F)(Cl)Cl,2.4% (inactive),–
Cc1c(-c2cccnc2)c2ccccc2n1CCCCC(=O)O,-0.323% (inactive),–
C=CCCC,-1.2% (inactive),–

Structure (SMILES),"activity change, negative = cytotoxicity",Potency
CCC(C)C1N=C(C)C(C)S1 (stereo not drawn),-2.06% (inactive),–
CCCCCCC/C=C/C=O,8.29% (inactive),–
Clc1ccccc1-c1nc(-c2ccncc2)no1,-4.28% [at 42.5 µM] (inactive),–
C=CC(=O)NC(C)(C)C,1.14% (inactive),–
CC(C)CC(C)(C)C,-1.15% (inactive),–
COc1ccc(/C=C/c2cc(OC)cc(=O)o2)cc1,-12.3% [at 42.5 µM] (inactive),–
C=Cc1ccc(C=C)cc1,5.72% (inactive),–
C(/C=C/C=C/Nc1ccccc1)=Nc1ccccc1,5.27% (inactive),–
O=C(Nc1ccc2c(c1)Cc1ccccc1-2)C(F)(F)F,7.83% (inactive),–
O=C(OCCN1CCOCC1)c1cccnc1Nc1cccc(C(F)(F)F)c1,1.3% [at 42.5 µM] (inactive),–
Clc1cc(Cl)c2c(c1)N=C1CCCCCN1C2,0.77% [at 42.5 µM] (inactive),–
COc1ccc(C(=O)c2ccc(C)cc2)c(O)c1,-10.1% (inactive),–
CC(=O)S[C@H](C(=O)N[C@H]1Cc2ccccc2[C@H]2CCC[C@@H](C(=O)O)N2C1=O)C(C)C,-1.76% (inactive),–
CCCCCCOC(=O)c1ccccc1,3.16% (inactive),–
O=S(=O)(O)c1cc(Cl)c(Cl)cc1Cl,14.3% (inactive),–
O=C1c2ccccc2C(=O)c2c1ccc(O)c2O,–,23.7 µM (active)

# Experiment: Caspase-3/7 induction in CHO-K1 cells by small molecules, qHTS assay (AID 1346980); also: nearly all actives have a fitted effect of over 15% in size
# Conditions: CHO-K1 caspase-3/7 induction, Caspase-Glo luminescence, 17 h; series mostly up to 92.4 µM; caspase-3/7 activation: at the top concentration
# Method in brief: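 Luminescent Caspase-Glo 3/7 read (30min, room temperature) quantified apoptosis induction. Cells were wild-type CHO-K1, treated with compound for 17hr at 37 C and 5% CO2.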
row,Structure (SMILES),caspase-3/7 activation
1,COc1cc(CNC(=O)CCCC/C=C/C(C)C)ccc1O,-1.38% (inactive)
2,O=C(O)c1ccccc1-n1cc(C(=O)O)c(=O)c2cc(Nc3c(F)cc(F)cc3Cl)c(Cl)cc21,1.17% (inactive)
3,O=C(Nc1ccccc1)c1cc([N+](=O)[O-])ccc1Cl,11.5% (inactive)
4,C[C@H]1C[C@H]2[C@@H]3CCC4=CC(=O)C=C[C@]4(C)[C@@]3(F)[C@@H](O)C[C@]2(C)[C@@]1(O)C(=O)COP(=O)(O)O,-0.752% (inactive)
5,CC(C)CCCCCOC(=O)CS,-0.0239% (inactive)
6,C=C(C)C(=O)OCCCCCCCCCCOC(=O)C(=C)C,0.98% (inactive)
7,O=C(N[C@@H](Cc1ccccc1)[C@@H](O)C(=O)N1C[C@@H](O)[C@@H](O)C1)c1cc2cc(Cl)ccc2[nH]1,0.0202% (inactive)
8,CCCCCCCCOCCCN,4.08% (inactive)
9,O=Cc1ccc([N+](=O)[O-])cc1,-0.0804% (inactive)
10,CC(C)Oc1ccccc1O,-0.761% (inactive)
11,CCCN(C1CCN(C(=O)C2CCNCC2)CC1)[C@@H]1CCc2ccc(OC)cc2C1,1.91% (inactive)
12,CCCc1ccc(OC)cc1,-0.0726% (inactive)
13,CCOc1cc(OCC)c(C(C)=O)cc1OCC,0.034% (inactive)
14,Cc1cc(C)c(C)c(O)c1,0.272% (inactive)
15,FC(F)(Cl)C(F)(Cl)Cl,0.735% (inactive)
16,CCc1ccc2c(c1)C(=O)c1ccccc1C2=O,-5.82% (inactive)
17,Cc1c(-c2cccnc2)c2ccccc2n1CCCCC(=O)O,2.71% (inactive)

row,Structure (SMILES),caspase-3/7 activation
1,C=CCCC,-0.7% (inactive)
2,CCC(C)C1N=C(C)C(C)S1 (stereo not drawn),1.36% (inactive)
3,CC(C)CC(C)(C)C,1.34% (inactive)
4,COc1ccc(/C=C/c2cc(OC)cc(=O)o2)cc1,-4.64% [at 42.5 µM] (inactive)
5,C=Cc1ccc(C=C)cc1,0.273% (inactive)
6,C(/C=C/C=C/Nc1ccccc1)=Nc1ccccc1,-0.153% (inactive)
7,O=C(Nc1ccc2c(c1)Cc1ccccc1-2)C(F)(F)F,-0.805% (inactive)
8,O=C(OCCN1CCOCC1)c1cccnc1Nc1cccc(C(F)(F)F)c1,-2.67% [at 42.5 µM] (inactive)
9,CC[C@H](NC(C)C)[C@H](O)c1ccc(O)c2[nH]c(=O)ccc12,0.847% [at 42.5 µM] (inactive)
10,C1=COCCC1,-0.25% (inactive)
11,Clc1cc(Cl)c2c(c1)N=C1CCCCCN1C2,2.12% [at 42.5 µM] (inactive)
12,COc1ccc(C(=O)c2ccc(C)cc2)c(O)c1,-1.61% (inactive)
13,CC(=O)S[C@H](C(=O)N[C@H]1Cc2ccccc2[C@H]2CCC[C@@H](C(=O)O)N2C1=O)C(C)C,1.08% (inactive)
14,CCCCCCOC(=O)c1ccccc1,0.76% (inactive)
15,O=S(=O)(O)c1cc(Cl)c(Cl)cc1Cl,1.54% (inactive)
16,O=C1c2ccccc2C(=O)c2c1ccc(O)c2O,-3.21% [at 42.5 µM] (inactive)

# Experiment: Caspase-3/7 induction in HepG2 cells by small molecules, qHTS cell viability counter screen (AID 1346981); also: nearly all actives have a fitted effect of over 30% in size; also: potency is read from the fitted curve at half-maximal effect
# Conditions: CellTiter-Fluor fluorescence, 17 h; series mostly up to 92.4 µM; activity change, negative = cytotoxicity: at the top concentration
# Method in brief: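 Viability determined by CellTiter-Fluor fluorescence in HepG2 wells also used for the luminescent Caspase-Glo 3/7 read. Compounds were present for 16 hr at 37 C, 5% CO2 before reagent addition.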
Structure (SMILES),"activity change, negative = cytotoxicity",Potency
O=C(O)c1ccccc1-n1cc(C(=O)O)c(=O)c2cc(Nc3c(F)cc(F)cc3Cl)c(Cl)cc21,3.22% (inactive),–
O=C(Nc1ccccc1)c1cc([N+](=O)[O-])ccc1Cl,0.0461% (inactive),–
C[C@H]1C[C@H]2[C@@H]3CCC4=CC(=O)C=C[C@]4(C)[C@@]3(F)[C@@H](O)C[C@]2(C)[C@@]1(O)C(=O)COP(=O)(O)O,9.45% (inactive),–
CC(C)CCCCCOC(=O)CS,-0.023% (inactive),–
O=c1[nH][nH]c2ccccc12,0.854% (inactive),–
Cc1ccc(S(=O)(=O)NC(=O)NC2CCCC2)cc1,0.157% [at 42.5 µM] (inactive),–
O=C(N[C@@H](Cc1ccccc1)[C@@H](O)C(=O)N1C[C@@H](O)[C@@H](O)C1)c1cc2cc(Cl)ccc2[nH]1,-5.38% (inactive),–
CCCCCCCCOCCCN,0.365% (inactive),–
O=Cc1ccc([N+](=O)[O-])cc1,0.564% (inactive),–
CC(C)Oc1ccccc1O,1.72% (inactive),–
CCCc1ccc(OC)cc1,7.51% (inactive),–
CCOc1cc(OCC)c(C(C)=O)cc1OCC,–,42.5 µM (active)
O=C(O)c1cc(C(=O)O)c(C(=O)O)cc1C(=O)O,-2.33% (inactive),–
CCc1ccc2c(c1)C(=O)c1ccccc1C2=O,-2.87% (inactive),–
Cc1c(-c2cccnc2)c2ccccc2n1CCCCC(=O)O,2.92% (inactive),–
C=CCCC,-1.33% (inactive),–

Structure (SMILES),"activity change, negative = cytotoxicity",Potency
CCC(C)C1N=C(C)C(C)S1 (stereo not drawn),0.088% (inactive),–
CCCCCCC/C=C/C=O,3.42% (inactive),–
Clc1ccccc1-c1nc(-c2ccncc2)no1,-2.67% [at 42.5 µM] (inactive),–
C=CC(=O)NC(C)(C)C,1.54% (inactive),–
CC(C)CC(C)(C)C,-0.452% (inactive),–
COc1ccc(/C=C/c2cc(OC)cc(=O)o2)cc1,-10.5% [at 42.5 µM] (inactive),–
C(/C=C/C=C/Nc1ccccc1)=Nc1ccccc1,8.68% (inactive),–
O=C(Nc1ccc2c(c1)Cc1ccccc1-2)C(F)(F)F,0.569% (inactive),–
O=C(OCCN1CCOCC1)c1cccnc1Nc1cccc(C(F)(F)F)c1,4.97% [at 42.5 µM] (inactive),–
CC[C@H](NC(C)C)[C@H](O)c1ccc(O)c2[nH]c(=O)ccc12,-0.468% [at 42.5 µM] (inactive),–
C1=COCCC1,-0.883% (inactive),–
Clc1cc(Cl)c2c(c1)N=C1CCCCCN1C2,-3.05% [at 42.5 µM] (inactive),–
COc1ccc(C(=O)c2ccc(C)cc2)c(O)c1,-6.14% (inactive),–
CC(=O)S[C@H](C(=O)N[C@H]1Cc2ccccc2[C@H]2CCC[C@@H](C(=O)O)N2C1=O)C(C)C,-0.449% (inactive),–
CCCCCCOC(=O)c1ccccc1,-2.03% (inactive),–
O=S(=O)(O)c1cc(Cl)c(Cl)cc1Cl,4.48% (inactive),–
